Measured values taken from PubChem BioAssay (NCI).
This is part of a sample that, as a whole, favours compounds with a hit. Of some 83,000 tested, about 20% had one in any assay.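 96-well plates, one dose, 48 hours. Percent growth reported; active if below 10.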 Values without a mark were called inactive. The source made the active and inactive calls.

These compounds were tested on HCT-116 colon (assay: NCI-60 one-dose screen, 48 h (100 = growth as untreated, 0 = no growth, -100 = all killed)). Conditions: 10 µM unless noted.
For `COc1ccc(OC)c2c1[nH]c(=O)c1c3ccccc3cn21`, the growth was -71.5% (active).
Work on `CC1=CC(=O)C(C(C)=Nc2ccccc2Cl)C(=O)O1` (configuration not stated) yielded a growth of 100%.
With `COc1ccc(C(=O)/C=C/c2c(Cl)nc3c(c(C)nn3-c3ccccc3)c2-c2ccc(Br)cc2)cc1` the growth was 102%.
In the case of `Cc1c(C(N)=O)sc2c1c(=O)n(Cc1ccccc1)c1nnc(SCC(=O)Nc3ccc(Cl)cc3)n21`, the growth is reported as 2.83% (active).
Work on `Clc1nc(Cl)c2ncn(-c3ccccc3)c2n1` yielded a growth of 32.1%.
Compound `C[N+]1(CCc2ccccc2)CCC(CCC2CC[N+](C)(CCc3ccccc3)CC2)CC1` (configuration not stated) has a growth of 95.1%.
`O[C@@H]1Cc2ccc3ccccc3c2N[C@H](c2ccoc2)C1` gave a growth of 105%.
Work on `c1cnc2ccc3ncccc3c2c1` yielded a growth of 95.7%.
Work on `CCCCOc1ccc(C(C)(C)c2ccc(OCCCC)cc2)cc1` yielded a growth of 95.8%.
For `c1ccc(-n2nnnc2-c2cccc3ccccc23)cc1`, the growth was 14.9%.
With `CCCCCCCC/C=C/CCCCCCCC1=NC(C)(C)CN1CCO` the growth was -68% (active).
Work on `CC[N+](CC)(CCOCCOCC[N+](CC)(CC)Cc1ccc([N+](=O)[O-])cc1)Cc1ccc([N+](=O)[O-])cc1` yielded a growth of 97.8%.
`O=C(Nc1ncc([N+](=O)[O-])s1)c1cccc([N+](=O)[O-])c1` was tested, and the growth was 34.1%.
Work on `CC(=O)Oc1c(C)c(OC(C)=O)c2c(c1C(C)=O)OC1CC(=O)C(C(C)=O)=C(O)C21C` (configuration not stated) yielded a growth of 100%.
`COc1cc(Oc2cc(-c3cccnc3)ccc2NC(=O)Nc2ccc(F)cc2F)cc(OC)c1OC` gave a growth of 97.8%.
For `C=C1CC[C@@H]2[C@](C)(COC(C)=O)[C@H](OC(C)=O)CC[C@@]2(C)[C@@H]1CC(Nc1ccc(S(=O)(=O)Nc2cc(C)on2)cc1)C1=CCOC1=O` (some centres not stated), the growth was -1.13% (active).
`O=C(/C=C/c1ccccc1)CC(c1ccccc1)N1CCOCC1` (configuration not stated) was tested, and the growth was -97% (active).
Work on `CC[N+](C)(CC)CCCC(C)Nc1ccnc2cc(Cl)ccc12` (configuration not stated) yielded a growth of 110%.
With `CN(CC(=O)N(Cc1ccc(C2CCCCC2)cc1)c1ccc(C(=O)O)cc1)S(=O)(=O)c1c(F)c(F)c(F)c(F)c1F` the growth was 5.63% (active).
`O=C1c2nsnc2C(=O)c2c(F)c(F)c(F)c(F)c21` was tested, and the growth was -93.1% (active).
With `O=C(C(Br)Br)C(Br)C(Br)c1ccccc1` (configuration not stated) the growth was 24.7%.
With `CC/C(=C\c1ccc(N(C)C)cc1)c1nc2ccccc2c(=O)[nH]1` the growth was 108%.
In the case of `COc1cc(-c2cc(C(=O)Nc3nc4ccccc4s3)nc3cc(-c4ccccc4)nn23)cc(OC)c1OC`, the growth is reported as 57.8%.
`O=C(c1ccccc1)c1ccccc1Cl` showed a growth of 101%.
`O=C(CSc1nc2c(n1Nc1ccccc1)-c1ccccc1SC2)Nc1nc(-c2ccc(Cl)cc2)cs1` gave a growth of 36.9%.
Work on `O=c1[nH]c(Cl)nc2c1cnn2-c1ccccc1` yielded a growth of 31%.
Work on `CCn1c2ccccc2c2ccc(C(C)=O)cc21` yielded a growth of 105%.
With `COc1cccc(CCC2C(=O)CCCC2=O)c1` the growth was 114%.
In the case of `COc1ccc2c(c1)C(=O)/C(=C/c1cccc(OCC(=O)c3ccccc3)c1)CC2`, the growth is reported as 72.1%.
Work on `COc1ccc2c(c1)nc(N)c1c3cc(C)c(C)cc3cn21` yielded a growth of 49.6%.
For `CCCCCCCCCCCCCCCCN=C(CC(=O)O)C(=O)O`, the growth was 87.2%.
`COc1ccccc1[C@H]1c2[nH]c3ccccc3c2C[C@H]2C(=O)N(CCCCCCC(=O)NO)CC(=O)N12` was tested, and the growth was 18.3%.
Work on `COc1ccc(-c2cn(-c3ccccc3)c(-c3ccccc3)n2)cc1OC` yielded a growth of 20.3%.
Compound `Cc1ccc(C(=O)Nc2ccc(Cl)cc2C(=O)NCc2ccccc2)cc1` has a growth of 89.9%.
In the case of `CCN1C2=C(SC(=S)C1=C1SC(C(=O)OC)=C(C(=O)OC)S1)SC(=Nc1ccc(OC)cc1)C2=O`, the growth is reported as -80% (active).
In the case of `CCOc1cccc(C2CC(=O)Nc3cc4c(cc32)OCO4)c1` (configuration not stated), the growth is reported as 80.7%.
Work on `COc1ccc(C2CC(c3ccc(OC)c(OC)c3)=NN2C(=O)c2cc(OC)c(OC)c(OC)c2)cc1` (configuration not stated) yielded a growth of 20.6%.
